From PubChem BioAssay (NCI)
The panel holds about 83,000 compounds, 20% with a hit somewhere; the sample as a whole holds those more often.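 A percent growth of 40 corresponds to 60% growth inhibition; 0 means no net growth; -100 means all cells died. Active threshold: below 10.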 Unmarked numbers belong to inactive results. The source made the active and inactive calls.

Legend:
Assay in all cases: NCI-60 one-dose screen, 48 h (100 = growth as untreated, 0 = no growth, -100 = all killed)
Conditions in all cases: 10 µM unless noted
RPMI-8226 leukemia = test system: RPMI-8226 leukemia
OVCAR-8 ovarian = test system: OVCAR-8 ovarian
OVCAR-5 ovarian = test system: OVCAR-5 ovarian
OVCAR-4 ovarian = test system: OVCAR-4 ovarian
SK-OV-3 ovarian = test system: SK-OV-3 ovarian
IGROV1 ovarian = test system: IGROV1 ovarian
NCI/ADR-RES ovarian = test system: NCI/ADR-RES ovarian
OVCAR-3 ovarian = test system: OVCAR-3 ovarian
HS 578T breast = test system: HS 578T breast

Row | SMILES | growth (RPMI-8226 leukemia) | growth (OVCAR-8 ovarian) | growth (OVCAR-5 ovarian) | growth (OVCAR-4 ovarian) | growth (SK-OV-3 ovarian) | growth (IGROV1 ovarian) | growth (NCI/ADR-RES ovarian) | growth (OVCAR-3 ovarian) | growth (HS 578T breast) [%]
1 | COc1ccc(-c2cc(-c3ccc(Nc4nc(Nc5ccccc5)nc(Nc5ccc(Cl)cc5)n4)cc3)nc(N)c2C#N)cc1 | -29.6% (active) | 31.9% | -38.7% (active) | 4.19% (active) | 86.8% | -18.4% (active) | 2.12% (active) |  | 
2 | C=C1C(=O)O[C@H]2[C@H]1CC/C(Cn1cc(CNCCc3c[nH]c4ccccc34)nn1)=C\CC[C@@]1(C)O[C@@H]21 | 76.5% | 92.5% | 88.8% |  | 80.9% | 68.8% | 99.9% | 69.4% | 92.4
3 | C[C@H]1[C@H]2C3=CC[C@@H]4[C@@]5(C)C/C(=C/c6ccncc6)C(=O)C(C)(C)[C@@H]5CC[C@@]4(C)[C@]3(C)CC[C@@]2(C(=O)N2CCN(C)CC2)CC[C@@H]1C | 50.2% | 76.7% |  | 73.6% | 82.9% | 84% | 80.6% | 76.3% | 70
4 | CNC(=O)c1c(NC(=O)c2ccc(C(C)(C)C)cc2)sc2c1CCC(=O)C2 | -20.6% (active) | 15.7% | 9.12% (active) | -66.4% (active) | 0.618% (active) | 4.71% (active) | 8.75% (active) |  | 24.2
5 | c1ccc2c(c1)ncn2-c1nc2ccccc2n2c1nc1ccccc12 | 81.7% | 80.5% |  | 67.9% | 69.2% | 51.4% | 87% | 89.6% | 83.8
6 | O=C1NN(C(=O)c2ccc(O)cc2)C(c2ccccc2)=N/C1=C\c1cn(-c2ccccc2)nc1-c1ccccc1 | 90% | 97.2% | 94% | 95.3% | 92.6% | 91.5% | 99.7% |  | 99.8
7 | CN1CCC(=C2c3ccccc3C=Cc3ccccc32)CC1 | 72.7% | 85.4% | 108% | 72.9% | 97.6% | 72.7% | 75.6% | 104% | 
8 | c1ccc2c(c1)nc(-n1ccnc1)c1nc3ccccc3n12 | 77.9% | 30.4% | 82.4% | 68% | 21.5% |  | 49.2% | 78.1% | 70.3
9 | Clc1cnc(Nc2ccc(OCCN3CCCC3)cc2)nc1NCc1ccco1 | 6.95% (active) | 20.2% | 8.69% (active) | 51.6% | 57.8% |  | 18.5% | 28.8% | 31.4
10 | C=C1c2c(C)nn(-c3ccc(O)cc3)c2N(C)C23C[C@@H]1C1(C)c4c(C)nn(-c5ccc(O)cc5)c4N(C)C(C)(C[C@H]12)C3 (stereo not given in full) | -1.11% (active) | 27.8% | 85.8% | 32.2% | 37.7% |  | 47.4% |  | 52.4
11 | COc1ccc(C2=NC(=O)NC2c2ccc(OC)cc2)cc1 (stereo not given) | 57.4% | 97.6% | 77.8% | 74.8% | 66.4% | 77.8% | 1.85% (active) | 69% | 
12 | COc1cc(-c2cc(-c3ccc(Nc4nc(Nc5ccccc5)nc(Nc5ccc(Cl)cc5)n4)cc3)nc(N)n2)cc(OC)c1OC | 40.1% | 60.1% | 70% | 49.9% | 113% | 39.2% | 50.9% | 63.8% | 
13 | CN(C)S(=O)(=O)n1cnc([C@@H]2[C@@H]3C(=O)OC[C@@H]3C[C@]23N=CN(Cc2ccccc2)C3=O)c1 | -8.51% (active) | 107% |  | 79.6% | 107% | 113% | 102% | 105% | 100
14 | C=C1c2c(C)nn(-c3ccc(S(N)(=O)=O)cc3)c2N(C)C23CC1C1(C)c4c(C)nn(-c5ccc(S(N)(=O)=O)cc5)c4N(C)C(C)(CC12)C3 (stereo not given) | -64% (active) | 40.1% |  | 39.3% | 57.6% | 49.1% | 79.2% | 41.6% | 54.3
15 | O=c1[nH]c(=O)n(C2CC(O)C(CO)O2)cc1CO (stereo not given) | 98.9% | 99.9% | 29.7% | 107% | 107% | 124% | 4.34% (active) | 113% | 
16 | CCCCCCN(CCCCCC)CC(O)c1cccc2ccc(Cl)cc12 (stereo not given) | 31.2% | 93.8% | 69.3% | 70% |  | 40.8% | 66.9% | 63.2% | 61.2
17 | CCCCNC(=O)NS(=O)(=O)c1ccc(N2N=C(c3ccc(C)cc3C)CC2c2ccc(N(C)C)cc2)cc1 (stereo not given) | 34.2% | 57.7% | 84.6% | 64% | 97.7% | 89.9% | 46.8% |  | 88.1
18 | CCOC(=O)C(=CNc1ccccc1[N+](=O)[O-])C(=O)OCC | 92.6% | 101% | 96.4% | 110% | 110% |  | 101% | 105% | 98.6
19 | CC(C)(C)Nc1c(-c2c3ccccc3cc3ccccc23)nc2ccccn12 | 55% | 67.2% | 78.5% |  | 59.6% | 64.2% | 82.9% | 72.3% | 72
20 | O=C1C=CC(=Nc2cc(Br)c(O)c(Br)c2)C=C1 | -18.9% (active) | 66.7% | 94.7% | 50.1% | 117% |  | 63.9% | 32% | 83.8
21 | CCOc1cc(C2C(Cl)C(=O)N2n2cnnc2)ccc1O (stereo not given) | 103% | 95.5% | 106% | 98.2% | 82.4% | 104% | 100% |  | 88.7
22 | COc1cc(/C=C/C(=O)c2ccc(Nc3nc(Nc4ccccc4)nc(Nc4ccc(Cl)cc4)n3)cc2)cc(OC)c1OC | -4.87% (active) | 41.1% |  | 61% | 79.5% |  | 21.8% | 48% | 
23 | CS(=O)(=O)c1ccc(-c2[nH]c3ccc(F)cc3c2/C=N/NC(N)=S)cc1 | 12% | 20.8% |  | 50% | 13.4% | 29% | 11.1% | 11.8% | 28
24 | CNC(=O)NCC1OC(n2cnc3c(NC(=O)Nc4ccccc4)ncnc32)C2OC(C)(C)OC12 (stereo not given) | 87.2% | 100% | 109% | 89.6% | 79.3% |  | 101% | 89% | 102
25 | CCCCOc1ccc(NC(=O)n2nc(N=NN(C)C)c3ccc(Cl)cc32)cc1 | 92.7% | 105% | 103% | 96.6% | 86% |  | 98.3% | 104% | 93.6
26 | Cn1cc(Nc2nccc(-c3ccc(N4CCCC4)c(C#N)c3)n2)cn1 | 27.1% | 47.3% | 88% | 53.7% | 18.4% |  | 42.2% | 32.1% | 32.5
27 | O=C1N/C(=N/O)S/C1=C/c1cn(-c2ccccc2)nc1-c1ccccc1 | 98.8% | 89.9% | 109% | 111% | 77.6% |  | 99.8% | 93% | 83.1
28 | CC1=CC(=O)C(C(C)C)=CC1=Nc1cc(Br)c(O)c(Br)c1 | -8.71% (active) | 31.1% | 29.4% | 37.2% | 19.6% | 22.9% | -22.9% (active) | -9.25% (active) | 
29 | Cn1ncc2c(Nc3ccc(Br)cc3)nc(Nc3ccc(Br)cc3)nc21 | 23.2% | 59.6% | 56.9% | 51.9% | 78.1% | 48.9% | 21.5% |  | 
30 | COC1(CC[C@@H](C)COC2OC(CO)C(O)C(O)C2O)O[C@H]2C[C@H]3[C@@H]4CC=C5C[C@@H](OC6OC(CO)C(OC7OC(C)C(O)C(O)C7O)C(O)C6OC6OC(C)C(O)C(O)C6O)CC[C@]5(C)[C@H]4CC[C@]3(C)[C@H]2[C@@H]1C (stereo not given in full) | -56.3% (active) | -64.6% (active) | -86.6% (active) | -64.7% (active) | -71.8% (active) | -78.6% (active) | -75.6% (active) | -73.6% (active) | 
